# Only a selection was taken, and hits are over-represented in it overall.
# RMI FANCM FP: blocks RMI1/RMI2 complex binding to FANCM MM2 peptide | Fluorescence polarization, RMI core complex with F-MM2 peptide; active compounds read low | FP signal (polarization) at 33 µM | 70,000 tested, 0.58% active; in the data active means FP signal below about 40
# * hit, by the source's call; ! = repeats disagree.
SMILES,RMI FANCM FP
COc1ccc(CNC(=O)c2cnn3c(-c4ccc(C)c(C)c4)ccnc23)cc1,68
N#Cc1c(-c2ccco2)cc(-c2ccco2)[nH]c1=O,-9
CC1CCc2c(sc(NC(=O)CCS(=O)(=O)c3ccc(F)cc3)c2C(N)=O)C1 (centres undefined),79
CC(C)(C)c1ccc(-n2c(=O)[nH]c3c(C(N)=O)nc(-c4cccc(C(F)(F)F)c4)nc32)cc1,126
C(=NCCc1ccccc1)c1ccccc1,49
O=C1NC(=S)/C(=C/c2ccc(-c3ccccc3[N+](=O)[O-])o2)S1,9*
CC(C)=CCSc1nnc2c(n1)[nH]c1ccccc12,64
O=C(CSc1nc(SCC(=O)c2ccccc2)c2c3c(sc2n1)CCC3)c1ccccc1,79
Cc1ccc2nc(C)c(NC(=O)Cc3ccccc3)c(=O)n2c1,73
CCCCC/C=C\CC(O)/C=C/c1cccc(CC(O)CCCCO)n1 (centres undefined),57
O=C(Nc1cccc(C(F)(F)F)c1)OCCSc1ccc([N+](=O)[O-])c2nonc12,7*
O=C(c1cccc(C(F)(F)F)c1)N1CCCC(c2nnc(-c3cccs3)o2)C1 (centres undefined),64
O=C1CC(c2ccc(O)cc2)Oc2cc(O)cc(O)c21 (centres undefined),63
COCCN1CCCc2ccc(NS(=O)(=O)c3ccc(OC)cc3)cc21,58
CCCN1CCCc2cc(CCNC(=O)C(=O)NCC(C)C)ccc21,65
CC(=O)[C@]1(O)Cc2c(O)c3c(c(O)c2[C@@H](O[C@H]2C[C@H](N)[C@H](O)[C@H](C)O2)C1)C(=O)c1ccccc1C3=O,-37
CC(=O)NC1C(OC(=O)c2ccc(Br)o2)OC(COC(C)=O)C(OC(C)=O)C1OC(C)=O (centres undefined),60
O=C(Nc1ccc(Cl)cc1[N+](=O)[O-])c1ccc(Br)cc1,66
CCOC(=O)c1c(C)oc2c1c(C=NC1CC(C)(C)NC(C)(C)C1)c(O)c1ccccc12,8*
O=C(Nc1csc(-c2ccc(Oc3ccc(-c4nc(NC(=O)c5ccc(S(=O)(=O)N6CCOCC6)cc5)cs4)cc3)cc2)n1)c1ccc(S(=O)(=O)N2CCOCC2)cc1,9*
O=C(Nc1ccc2oc(=O)ccc2c1)c1ccc(F)cc1,63
O=C(O)c1cccc(Cl)c1C(=O)O,58
COc1ccc2nc(-c3cccc(NC(=O)c4cc5ccccc5oc4=O)c3)cn2n1,82
COc1cccc(-c2nc(Cn3c(=O)n(C(C)C)c(=O)c4ccccc43)c(C)o2)c1OC,58
CC(=O)N1CCc2c(sc(NC(=O)c3c(F)cccc3F)c2-c2nc3ccccc3s2)C1,90
SMILES,RMI FANCM FP
O=C1OC(=O)c2ccc(Br)c3cccc1c23,56
CCN(CC)Cc1cnc(NC(=O)c2ccccc2)s1,62
N#Cc1c(=O)[nH]c(O)c2c(=N)oc3ccc(Cl)cc3c12,10*
COCCn1c(=NC(=O)c2ccc([N+](=O)[O-])cc2)sc2cc(NC(C)=O)ccc21,75
S=c1cc(-c2cc(Cl)cc3c2OCOC3)oc2ccc(Cl)cc12,55
CCOC(=O)c1ccc(N=Cc2ccc(OC(=O)c3ccc(F)cc3)c(OC)c2)cc1,60
Clc1cc(Cl)cc(C=NCc2ccccc2)c1,21*
c1cn2c(n1)NCC2,-22*
N#Cc1c(N)sc(=S)c2c1CCCC2,7*
FC(F)(F)c1cc(-c2ccc(Cl)cc2)nc2cc(-c3ccccc3)nn12,55
CCOC(=O)C1=C(N)CC(C(=O)OCC)=C(N)C1,16*
CCOC(=O)N1CCN(C(=O)CSc2ncnc3c2cnn3-c2ccc(C)cc2C)CC1,58
CCOC(=O)N1CCN(C(c2cccs2)c2c(C)[nH]c3ccccc23)CC1 (centres undefined),63
COc1ccccc1-c1ccc(N2CCC(C(=O)Nc3ccc(C(C)=O)cc3)CC2)nn1,97
COc1ccc(CC(=O)NCC(c2ccsc2)N2CCCC2)cc1 (centres undefined),64
O=C(NCCCn1nc(-c2ccccc2)ccc1=O)Nc1ccc(OC(F)(F)F)cc1,67
Cc1nc(-n2nc(-c3ccco3)cc2NC(=O)COc2ccc(Cl)cc2)[nH]c(=O)c1C,57
CCOC(=O)c1c(-c2ccc(F)cc2)csc1NC(=O)CSc1nc2scc(-c3ccco3)c2c(=O)n1-c1ccccc1,87
COCCN1CCCc2ccc(NC(=O)c3cc(C)cc(C)c3)cc21,65
O=C(O[C@@H]1Cc2c(O)cc(O)cc2O[C@@H]1c1cc(O)c(=O)c2c(O)c(O)cc([C@H]3Oc4cc(O)cc(O)c4C[C@H]3O)c2c1)c1cc(O)c(O)c(O)c1,46
NC(=O)C1CC2CCC1CC2 (centres undefined),57
O=C(C1=C(Cl)c2cccc3cccc(c23)C1=O)c1ccccc1,52
CCCCOc1ccc(C(=O)N2CCN(c3nccn3C)CC2)cc1,65
COc1cccc(OC)c1C(=O)N[C@@H]1C(=O)N2[C@@H]1SC(C)(C)[C@@H]2C(=O)O,67
CCOc1ccc(-c2cc3c(=O)n(CC(=O)Nc4ccc(C)c(F)c4)ncn3n2)cc1,141
SMILES,RMI FANCM FP
Cc1ccc(NC(=O)c2cc(Cl)ccc2Cl)cc1N1CCCCC1=O,66
O=C(COc1ccc(F)cc1F)N1CCN(c2ccc3nnc(-c4ccco4)n3n2)CC1,69
C=CCOc1ccc(C(O)=C2C(=O)C(=O)N(Cc3cccnc3)C2c2ccc(C)o2)cc1 (centres undefined),61
CS(=O)(=NS(=O)(=O)c1ccc(-c2ccccn2)s1)c1ccccc1 (centres undefined),54
CCOC(=O)c1c(C)oc2c1c(C=NC(C)c1ccccc1)c(O)c1ccccc12 (centres undefined),39
NC(=O)NC(=O)Cc1nc2ccccc2s1,53
CC(C)(CCOC(=O)c1ccc([N+](=O)[O-])o1)Nc1ccc(C(F)(F)F)cc1[N+](=O)[O-],40*
CCN1CCc2c(sc(NC(=O)CCS(=O)(=O)c3ccc(C)cc3)c2C(N)=O)C1,34*
CCOc1ccc(-c2[nH]ncc2Oc2cccc(OC)c2)c(O)c1,59
O=C(Nc1nnc(-c2ccc(Br)cc2)o1)c1c(F)cccc1F,53
Cc1cn2c3c(=O)n(C)c(=O)n(C)c3nc2n1CCCN1CCc2ccccc2C1,55
Cc1ccnc(NC(c2ccco2)c2c(C)[nH]c3ccccc23)c1 (centres undefined),88
O=C(O)c1ccccc1C(=O)N1CCN(C2c3ccccc3-c3ccccc32)CC1,32*
CCCN1CCCc2cc(CCNC(=O)OCC)ccc21,31*
CC1(C)CC(=O)C(SC(F)(F)F)C(=O)C1,54
Cc1cc(NS(=O)(=O)c2ccc(NC(=O)c3oc4cc(C)c(C)cc4c3C)cc2)nc(C)n1,17*
CC(C)N1CCC(CNC(=O)COc2ccc(Cl)cc2Cl)CC1,84
CC(C)N1CCc2c(sc(NC(=O)c3ccnn3C)c2-c2nc3ccccc3s2)C1,-7*
Cc1cc[n+](-c2[nH]c(=O)sc2/C=N\NC(=O)c2ccccc2[O-])cc1,1*
O=C1N=C(N2CCN(c3ccccc3[N+](=O)[O-])CC2)S/C1=C/c1cccs1,18*
CC(C)(C)[C@]1(O)CCN2C[C@H]3c4ccccc4CCc4cccc(c43)[C@@H]2C1,43*!
Cc1c(Cl)cccc1NC(=O)CCCn1nc(-c2cccs2)ccc1=O,74
Cc1ccc(S(=O)(=O)N(CCc2cccs2)CC(=O)O)cc1,63
N#CCCSc1ccccc1NC(=O)c1cc2c(ccc3ccccc32)oc1=O,56
Cc1cc(NC(=O)C(=O)c2c[nH]c3ccccc23)n(-c2nc3c(c(=O)[nH]2)CCC3)n1,47
SMILES,RMI FANCM FP
CC(C)c1cc(NS(=O)(=O)c2ccccc2)c(O)c(C(C)C)c1,60
CCOc1ccc(N=C2NC(=O)S/C2=C\C=C\c2ccccc2)cc1,66
C=CCn1c(SCC(=O)Nc2scc(-c3ccc(C)o3)c2C(=O)OCC)nc2sc(C)c(C)c2c1=O,86
Oc1c(C(c2ccc(F)cc2)N2CCN(c3cccc(Cl)c3)CC2)sc2nc(-c3ccco3)nn12 (centres undefined),54
COc1ccc(OC(=O)c2ccc(-c3ccccn3)s2)cc1,57
N#C/C(=C\c1ccc(Cl)c(Cl)c1)c1nc2ccccc2c(=O)[nH]1,62
N/C(=N/OC(=O)c1ccc2ncsc2c1)c1ccc(Cl)cc1Cl,48
Cc1nccn1CC(O)Cn1c2c(c3cccc(Cl)c31)CCCC2 (centres undefined),91
Cc1ccc(-c2csc(NC(=O)c3ccco3)n2)c(C)c1,64
